Results as given in PubChem BioAssay.
Calls of active or inactive are those of the source. Unless noted, no rule for the calls is given here.

Legend:
[1] = compounds binding Alexa647 anti-His antibody – biochemical, small-molecule microarray, 635 nm fluorescence, artefact control for SMM control protein annotation, primary screen (AID 1128); settings: higher = more signal;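 also: score merges feature fluorescence with signal-to-noise for each printed compound spot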
[2] = tested on: Human papillomavirus type 1a E7 protein (residues 1-88); experiment: HPV1a E7 small-molecule binders, primary screen, biochemical, small-molecule microarray, residues 1-88, 635 nm (AID 1129); settings: small-molecule microarray binding, fluorescence 635 nm; higher = more signal
[3] = target: Focal adhesion kinase 1 (Homo sapiens) (UniProt Q05397); experiment: PTK2 protein binding on printed compound slides – biochemical, small-molecule microarray, 635/667 nm fluorescence, BSA, DTT, primary screen (AID 1130); settings: 635 nm fluorescence, higher = more signal;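 also: composite of spot emission at 667 nm and signal to noise over triplicate slides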
[4] = tested on: Fibrinogen (Alexa647-labelled); experiment: Alexa647-fibrinogen binding to printed small molecules – biochemical, small-molecule microarray, 635/667 nm fluorescence, artefact control for SMM control-protein annotation, profiling panel (AID 1131); settings: fibrinogen-A647 binding fluorescence, higher = more signal;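 also: z-score merges 667 nm fluorescence with per-spot signal-to-noise over triplicate slides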
[5] = target: Follistatin (Homo sapiens) (UniProt P19883); experiment: FST protein binding to printed compounds – biochemical, small-molecule microarray, 635/667 nm fluorescence, primary screen (AID 1132); settings: 635 nm fluorescence, higher = more signal
[6] = target: Fibroblast growth factor 2 (Homo sapiens) (UniProt P09038); experiment: basic fibroblast growth factor binding to printed compounds – biochemical, small-molecule microarray, 635/667 nm fluorescence, primary screen (AID 1133); settings: FGF2, fluorescence 635/667, higher = more signal
[7] = JC-1 mitochondrial potential readout, lung cancer cells – cell-based, A549, JC-1 fluorescence, basal, 24 h, 100 nL, profiling panel (AID 1138); settings: higher = more signal;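 also: A549 lung adenocarcinoma cells under basal conditions with no added stimulus; test concentration not given here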
[8] = tested on: Lefty1; experiment: Lefty1 protein binding to printed compounds – biochemical, small-molecule microarray, 635/667 nm fluorescence, primary screen (AID 1139); settings: fluorescence 635/667, higher = more signal
[9] = tested on: wheat germ agglutinin (Triticum aestivum), Alexa647-labelled; experiment: Alexa647-WGA lectin binding to printed small molecules – biochemical, small-molecule microarray, 635/667 nm fluorescence, artefact control for SMM control-protein annotation, profiling panel (AID 1140); settings: WGA-A647 binding, 635 nm fluorescence, higher = more signal;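 also: score merges 667 nm feature emission with signal to noise over triplicate slides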
[10] = target: Luciferin 4-monooxygenase (Photinus pyralis) (UniProt P08659); experiment: inhibition of purified Photinus pyralis luciferase – biochemical, luminescence, purified enzyme, 2006 set, primary screen (AID 1141); settings: purified firefly luciferase, SteadyGlo luminescence, 30 min; higher = more signal, called active from +8 up or from −8 down;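 also: cell-free assay with purified firefly luciferase at 100 ng per well in PBS; test concentration not given here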
[11] = tested on: Wnt5a (protein binding on small-molecule microarray); experiment: small molecules binding Wnt5a protein – biophysical, small-molecule microarray, 635/667 nm fluorescence, primary screen (AID 1142); settings: 635 nm fluorescence, higher = more signal;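 also: fluorescence read at 667 nm with signal to noise per printed feature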
[12] = ATP-based viability of Huh7 replicon cells – cell-based, CellTiter-Glo luminescence, basal, 48 h, cytotoxicity control for HCV replication inhibitor project, primary screen (AID 1143); settings: higher = more signal, called active from +8 up or from −8 down;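 also: Huh7 hepatoma cells carrying a hepatitis C replication reporter with no stimulus; test concentration not given here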
[13] = Pseudomonas biofilm growth suppression – PAO1 strain, BacTiter-Glo luminescence, LB-PBS, primary screen (AID 1144); settings: P. aeruginosa PAO1 biofilm, 12 h, higher = more signal
[14] = basal CRE-LacZ reporter activity in PC12 – cell-based, unstimulated, primary screen (AID 1145); settings: no forskolin, luminescence, 4.5 h, higher = more signal, called active from +8 up or from −8 down
[15] = forskolin-driven CRE-LacZ activity in PC12 – cell-based, CRE-LacZ reporter, forskolin-stimulated, primary screen (AID 1146); settings: luminescence, 4.5 h, higher = more signal, called active from +8 up or from −8 down;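 also: PC12 cells with 6xCRE LacZ reporter stimulated by forskolin 10 µM; beta-galactosidase reporter signal reflecting CREB driven transcription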
[16] = target: Streptavidin (Streptomyces avidinii) (UniProt P22629); experiment: compounds binding control protein streptavidin – biophysical, small-molecule microarray, 635/667 nm fluorescence, artefact control for SMM compound annotation, primary screen (AID 1147); settings: higher = more signal;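 also: signal reflects streptavidin binding to arrayed compounds as a control protein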
[17] = probe aInhba binding on compound microarray – biochemical, small-molecule microarray, 635/667 nm fluorescence, primary screen (AID 1148); settings: higher = more signal;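 also: score merges 667nm spot fluorescence with signal-to-noise for antibody binding to printed compounds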
[18] = target: Torsin-1A (Homo sapiens) (UniProt O14656); experiment: TOR1A wild-type binding on microarray – cell lysate, small-molecule microarray, lysate, 635/667 nm, primary screen (AID 1149); settings: COS7 hTOR1A-WT lysate, 635 nm fluorescence, higher = more signal
[19] = target: Torsin-1A (Homo sapiens) (UniProt O14656); experiment: torsin A mutant lysate binding on microarrays – cell lysate, small-molecule microarray, COS7 lysate, 635/667 nm fluorescence, primary screen (AID 1150); settings: COS7 hTOR1A mutant lysate, 635 nm fluorescence, higher = more signal;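 also: score pools 667 nm emission and signal to noise measuring lysate protein binding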
[20] = tested on: Sonic hedgehog protein (Shh); experiment: Sonic hedgehog microarray binding compounds – biochemical, small-molecule microarray, 635/667 nm fluorescence, primary screen (AID 1151); settings: 635 nm fluorescence, higher = more signal;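 also: Shh protein binding to compounds spotted on small-molecule microarray slides; score combines spot fluorescence intensity with signal-to-noise across triplicate slides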

Sequence of Luciferin 4-monooxygenase (Photinus pyralis) (P08659 whole entry, looked up): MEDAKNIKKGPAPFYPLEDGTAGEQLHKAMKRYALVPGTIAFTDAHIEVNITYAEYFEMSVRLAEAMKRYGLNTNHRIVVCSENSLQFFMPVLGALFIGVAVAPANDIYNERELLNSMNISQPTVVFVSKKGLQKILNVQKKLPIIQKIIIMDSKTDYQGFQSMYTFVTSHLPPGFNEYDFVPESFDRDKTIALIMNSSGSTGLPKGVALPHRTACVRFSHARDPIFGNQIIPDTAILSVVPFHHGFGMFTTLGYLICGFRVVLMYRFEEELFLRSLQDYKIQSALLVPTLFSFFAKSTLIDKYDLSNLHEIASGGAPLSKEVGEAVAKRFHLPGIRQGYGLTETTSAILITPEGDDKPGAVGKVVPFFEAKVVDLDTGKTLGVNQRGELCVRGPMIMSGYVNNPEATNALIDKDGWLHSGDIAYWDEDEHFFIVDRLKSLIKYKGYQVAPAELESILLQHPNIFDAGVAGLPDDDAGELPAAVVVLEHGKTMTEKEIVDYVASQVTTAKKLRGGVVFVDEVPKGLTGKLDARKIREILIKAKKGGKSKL
Sequence of Streptavidin (Streptomyces avidinii) (P22629 whole entry, looked up): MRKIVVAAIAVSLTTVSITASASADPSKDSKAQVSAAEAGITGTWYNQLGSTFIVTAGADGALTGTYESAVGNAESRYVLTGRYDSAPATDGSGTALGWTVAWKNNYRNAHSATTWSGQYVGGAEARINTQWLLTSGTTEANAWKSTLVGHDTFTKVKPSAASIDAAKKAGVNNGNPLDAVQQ
Sequence of Fibroblast growth factor 2 (Homo sapiens) (P09038 whole entry, looked up): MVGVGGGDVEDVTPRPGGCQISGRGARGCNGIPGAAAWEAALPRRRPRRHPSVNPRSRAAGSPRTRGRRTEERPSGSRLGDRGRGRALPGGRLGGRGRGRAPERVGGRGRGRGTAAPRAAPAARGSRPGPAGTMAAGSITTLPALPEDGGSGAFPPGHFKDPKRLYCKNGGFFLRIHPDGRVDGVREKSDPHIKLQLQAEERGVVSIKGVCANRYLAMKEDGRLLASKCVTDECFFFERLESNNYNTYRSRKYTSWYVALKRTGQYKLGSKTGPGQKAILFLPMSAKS
Sequence of Follistatin (Homo sapiens) (P19883 whole entry, looked up): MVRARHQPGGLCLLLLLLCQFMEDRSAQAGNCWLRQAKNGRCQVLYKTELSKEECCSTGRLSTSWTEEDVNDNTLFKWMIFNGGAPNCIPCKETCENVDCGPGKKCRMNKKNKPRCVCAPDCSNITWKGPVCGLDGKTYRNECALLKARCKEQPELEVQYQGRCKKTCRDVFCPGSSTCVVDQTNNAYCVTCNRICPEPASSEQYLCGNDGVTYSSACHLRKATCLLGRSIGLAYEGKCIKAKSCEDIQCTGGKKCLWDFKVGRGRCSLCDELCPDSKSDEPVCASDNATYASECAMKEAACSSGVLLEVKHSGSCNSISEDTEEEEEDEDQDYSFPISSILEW
Sequence of Focal adhesion kinase 1 (Homo sapiens) (Q05397 whole entry, looked up): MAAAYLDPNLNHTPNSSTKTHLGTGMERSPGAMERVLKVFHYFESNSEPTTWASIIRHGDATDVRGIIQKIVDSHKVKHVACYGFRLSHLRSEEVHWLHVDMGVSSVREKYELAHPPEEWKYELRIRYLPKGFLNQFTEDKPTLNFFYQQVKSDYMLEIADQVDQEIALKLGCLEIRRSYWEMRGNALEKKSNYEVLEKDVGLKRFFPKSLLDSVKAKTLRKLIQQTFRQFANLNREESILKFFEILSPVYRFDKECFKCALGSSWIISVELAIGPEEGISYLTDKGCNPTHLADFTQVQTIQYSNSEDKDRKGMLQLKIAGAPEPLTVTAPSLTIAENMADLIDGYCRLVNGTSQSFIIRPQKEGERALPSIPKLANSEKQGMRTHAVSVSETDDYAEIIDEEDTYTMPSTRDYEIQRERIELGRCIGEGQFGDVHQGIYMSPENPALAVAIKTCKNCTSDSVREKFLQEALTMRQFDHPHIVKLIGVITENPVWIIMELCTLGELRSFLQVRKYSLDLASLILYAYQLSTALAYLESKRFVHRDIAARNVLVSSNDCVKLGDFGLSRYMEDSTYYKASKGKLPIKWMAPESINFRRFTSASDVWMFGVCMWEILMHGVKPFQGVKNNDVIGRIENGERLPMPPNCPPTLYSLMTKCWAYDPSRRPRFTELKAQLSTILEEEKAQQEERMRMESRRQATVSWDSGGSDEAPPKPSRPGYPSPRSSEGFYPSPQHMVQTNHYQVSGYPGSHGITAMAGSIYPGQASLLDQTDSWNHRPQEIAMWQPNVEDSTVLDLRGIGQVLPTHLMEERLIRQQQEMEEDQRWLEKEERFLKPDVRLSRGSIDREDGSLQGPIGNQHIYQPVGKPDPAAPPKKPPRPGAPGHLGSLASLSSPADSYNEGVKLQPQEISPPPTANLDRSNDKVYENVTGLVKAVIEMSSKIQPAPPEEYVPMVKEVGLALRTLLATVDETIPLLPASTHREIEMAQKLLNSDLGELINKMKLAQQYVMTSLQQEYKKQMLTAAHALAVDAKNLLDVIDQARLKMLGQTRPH
Sequence of Torsin-1A (Homo sapiens) (O14656 whole entry, looked up): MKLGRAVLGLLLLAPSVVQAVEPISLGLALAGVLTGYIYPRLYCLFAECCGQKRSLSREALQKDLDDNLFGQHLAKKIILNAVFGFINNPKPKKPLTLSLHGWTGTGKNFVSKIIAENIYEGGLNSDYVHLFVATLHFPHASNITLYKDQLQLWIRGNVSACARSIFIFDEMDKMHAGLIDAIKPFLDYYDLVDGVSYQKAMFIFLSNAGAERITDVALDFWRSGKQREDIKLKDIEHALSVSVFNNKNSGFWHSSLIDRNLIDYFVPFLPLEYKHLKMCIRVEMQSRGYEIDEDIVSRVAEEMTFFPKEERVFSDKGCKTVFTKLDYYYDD

## O=C1c2ccccc2[C@](Cc2ccccc2I)(C(=O)NCC(F)(F)F)[C@H](c2ccc(CO)cc2)N1C1CCCCC1
[1]
  composite z-score: 1.64
[2]
  composite z-score: 1.21
[3]
  composite z-score: -0.003
[4]
  composite z-score: 0.964
[5]
  composite z-score: 0.846
[6]
  composite z-score: 0.18
[7]
  z-score: 2.17
[8]
  composite z-score: 0.289
[9]
  composite z-score: 0.856
[10]
  z-score: -1.61 (inactive)
[11]
  composite z-score: 0.2
[12]
  z-score: -0.772 (inactive)
[13]
  z-score: 1.01 (inactive)
[14]
  z-score: 0.324 (inactive)
[15]
  z-score: 2.63 (inactive)
[16]
  composite z-score: 1.1
[17]
  composite z-score: 0.029
[18]
  composite z-score: 0.365
[19]
  composite z-score: 0.936
[20]
  composite z-score: 0.176

## C=CCOC(=O)[C@H]1[C@@H]2C(=O)O[C@@H](c3ccccc3)[C@@H](c3ccccc3)N2[C@@H](c2ccc(OCCOC(=O)[C@H]3C[C@H]4C(=O)N[C@@H](CC(C)C)C(=O)N4[C@H]3c3cccc(OCCO)c3)cc2)[C@]12C(=O)Nc1ccc(I)cc12
[1]
  composite z-score: 2
[2]
  composite z-score: 1.18
[3]
  composite z-score: 0.84
[4]
  composite z-score: 0.452
[5]
  composite z-score: 1.36
[6]
  composite z-score: 1.71
[7]
  z-score: -0.175
[8]
  composite z-score: 1.22
[9]
  composite z-score: 0.437
[10]
  z-score: -1.48 (inactive)
[11]
  composite z-score: 0.725
[12]
  z-score: 0.0478 (inactive)
[13]
  z-score: 0.568 (inactive)
[14]
  z-score: 0.411 (inactive)
[15]
  z-score: -0.368 (inactive)
[16]
  composite z-score: 0.205
[17]
  composite z-score: -0.154
[18]
  composite z-score: 0.644
[19]
  composite z-score: 0.908
[20]
  composite z-score: 1.73

## [N-]=[N+]=NCc1ccccc1C[C@@]1(C(=O)NCc2ccccc2)N=C(c2ccc(OCCCO)cc2)O[C@@H]1c1ccccc1N=[N+]=[N-]
[1]
  composite z-score: 1.64
[2]
  composite z-score: 1.18
[3]
  composite z-score: 0.0861
[4]
  composite z-score: 0.948
[5]
  composite z-score: 0.557
[6]
  composite z-score: -0.58
[7]
  z-score: 1.12
[8]
  composite z-score: -0.324
[9]
  composite z-score: 1.15
[10]
  z-score: -6.99 (inactive)
[11]
  composite z-score: 0.122
[12]
  z-score: -3.96 (inactive)
[13]
  z-score: 0.0507 (inactive)
[14]
  z-score: 1.05 (inactive)
[15]
  z-score: -0.639 (inactive)
[16]
  composite z-score: 1.2
[17]
  composite z-score: -0.003
[18]
  composite z-score: 0.0959
[19]
  composite z-score: 0.461
[20]
  composite z-score: -1.08

## O=C1O[C@H](c2ccccc2)[C@H](c2ccccc2)N2[C@H]1[C@@H](C(=O)Nc1nc3ccccc3s1)[C@]1(C(=O)Nc3ccccc31)[C@H]2c1ccc(OCCO)cc1
[1]
  composite z-score: 1.55
[2]
  composite z-score: 1.19
[3]
  composite z-score: 0.522
[4]
  composite z-score: 1.01
[5]
  composite z-score: 1.45
[6]
  composite z-score: 1.18
[7]
  z-score: -2.15
[8]
  composite z-score: 1.2
[9]
  composite z-score: -0.0258
[10]
  z-score: -4.2 (inactive)
[11]
  composite z-score: 0.433
[12]
  z-score: -2.91 (inactive)
[13]
  z-score: -0.538 (inactive)
[14]
  z-score: -0.0515 (inactive)
[15]
  z-score: -0.124 (inactive)
[16]
  composite z-score: 0.534
[17]
  composite z-score: -0.113
[18]
  composite z-score: 0.927
[19]
  composite z-score: 1.2
[20]
  composite z-score: 1.5

## NC(N)=NCCCn1cc(CNC(=O)[C@@H](N)Cc2ccccc2)nn1
[1]
  composite z-score: 0.499
[2]
  composite z-score: -0.505
[3]
  composite z-score: -0.242
[4]
  composite z-score: -0.845
[5]
  composite z-score: 1.42
[6]
  composite z-score: 0.943
[7]
  z-score: -0.55
[8]
  composite z-score: 1.05
[9]
  composite z-score: 0.465
[10]
  z-score: 0.36 (inactive)
[11]
  composite z-score: -0.0448
[12]
  z-score: -0.109 (inactive)
[13]
  z-score: 1.6 (inactive)
[14]
  z-score: -0.491 (inactive)
[15]
  z-score: 0.35 (inactive)
[16]
  composite z-score: -0.298
[17]
  composite z-score: 0.017
[18]
  composite z-score: 0.485
[19]
  composite z-score: 0.142
[20]
  composite z-score: 1.08

## C=CCNC(=O)[C@@H]1[C@H]2C(=O)O[C@H](c3ccccc3)[C@H](c3ccccc3)N2[C@H](c2ccc(O)cc2)[C@@]12C(=O)N(C(=O)OCCOC)c1ccc(C#CC3(O)CCCCCC3)cc12
[1]
  composite z-score: -0.461
[2]
  composite z-score: -1.32
[3]
  composite z-score: -0.365
[4]
  composite z-score: -2.02
[5]
  composite z-score: -1.01
[6]
  composite z-score: -1.93
[7]
  z-score: 0.426
[8]
  composite z-score: -0.624
[9]
  composite z-score: -0.556
[10]
  z-score: 0.779 (inactive)
[11]
  composite z-score: -1.3
[12]
  z-score: -1.16 (inactive)
[13]
  z-score: -0.53 (inactive)
[14]
  z-score: -1.28 (inactive)
[15]
  z-score: 0.142 (inactive)
[16]
  composite z-score: -1.23
[17]
  composite z-score: -0.204
[18]
  composite z-score: -1.68
[19]
  composite z-score: -1.47
[20]
  composite z-score: -0.382

## COC(=O)c1c2oc(c1C(=O)OC)C(=O)N(Cc1ccccc1)Cc1cn(nn1)C[C@H](Cc1ccccc1)NC(=O)N[C@H](CO)CC2
[1]
  composite z-score: 0.402
[2]
  composite z-score: 0.848
[3]
  composite z-score: -0.0924
[4]
  composite z-score: 0.961
[5]
  composite z-score: 0.183
[6]
  composite z-score: -0.107
[7]
  z-score: 0.534
[8]
  composite z-score: 0.717
[9]
  composite z-score: 0.134
[10]
  z-score: 0.978 (inactive)
[11]
  composite z-score: 0.131
[12]
  z-score: -1.84 (inactive)
[13]
  z-score: -1.12 (inactive)
[14]
  z-score: 0.964 (inactive)
[15]
  z-score: -1.16 (inactive)
[16]
  composite z-score: -0.25
[17]
  composite z-score: -0.154
[18]
  composite z-score: -0.0053
[19]
  composite z-score: 0.218
[20]
  composite z-score: 0.346

## CN(C)C(=O)C1N=C(c2ccc(OCCCO)cc2)N(c2ccccc2)O1 (stereo not given)
[1]
  composite z-score: 1.33
[2]
  composite z-score: 1.13
[3]
  composite z-score: 0.268
[4]
  composite z-score: 0.598
[5]
  composite z-score: 1.35
[6]
  composite z-score: 1.8
[7]
  z-score: 0.936
[8]
  composite z-score: 1.29
[9]
  composite z-score: 0.586
[10]
  z-score: -14.9 (active)
[11]
  composite z-score: 1.15
[12]
  z-score: -1.17 (inactive)
[13]
  z-score: 0.265 (inactive)
[14]
  z-score: 0.0451 (inactive)
[15]
  z-score: -0.102 (inactive)
[16]
  composite z-score: -0.151
[17]
  composite z-score: 0.0658
[18]
  composite z-score: 1.19
[19]
  composite z-score: 1.56
[20]
  composite z-score: 2.03

## C[C@]1(C(=O)NC2CC2)c2ccccc2C(=O)N(Cc2ccccc2)[C@H]1c1ccc(CO)cc1
[1]
  composite z-score: -1.12
[2]
  composite z-score: -1.29
[3]
  composite z-score: 0.874
[4]
  composite z-score: -2.17
[5]
  composite z-score: -0.271
[6]
  composite z-score: -0.517
[7]
  z-score: -0.153
[8]
  composite z-score: -1.5
[9]
  composite z-score: -1.15
[10]
  z-score: -0.347 (inactive)
[11]
  composite z-score: -0.228
[12]
  z-score: -4.5 (inactive)
[13]
  z-score: -0.483 (inactive)
[14]
  z-score: 0.0279 (inactive)
[15]
  z-score: -0.957 (inactive)
[16]
  composite z-score: -0.854
[17]
  composite z-score: 0.0028
[18]
  composite z-score: 0.249
[19]
  composite z-score: -0.489
[20]
  composite z-score: -1.3
